# Screens (PubChem)
# Compounds with a hit are over-represented: about 2.9% of the library has one in this group of screens.
# FadD28 FP inh: blocks FadD28 binding to the bisubstrate probe; fluorescence polarization; inhibition, % at 12.5 µM; 360,000 tested, 0.22% active; AID 588549; in the data active = inhibition above about 8.5%, passing the limit was not always enough; inconclusive = no clear call, values can overlap the other calls
# FBA Mtb inh: Mtb fructose-bisphosphate aldolase inhibition. P9WQA3. purified M. tuberculosis FBA, fluorescence read-out. inhibition, % at 1 µM. 360,000 tested, 2.3% active. AID 588726;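 also: 0% = vehicle and 100% = reference inhibitor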
# Target sequence (P9WQA3 whole entry, looked up): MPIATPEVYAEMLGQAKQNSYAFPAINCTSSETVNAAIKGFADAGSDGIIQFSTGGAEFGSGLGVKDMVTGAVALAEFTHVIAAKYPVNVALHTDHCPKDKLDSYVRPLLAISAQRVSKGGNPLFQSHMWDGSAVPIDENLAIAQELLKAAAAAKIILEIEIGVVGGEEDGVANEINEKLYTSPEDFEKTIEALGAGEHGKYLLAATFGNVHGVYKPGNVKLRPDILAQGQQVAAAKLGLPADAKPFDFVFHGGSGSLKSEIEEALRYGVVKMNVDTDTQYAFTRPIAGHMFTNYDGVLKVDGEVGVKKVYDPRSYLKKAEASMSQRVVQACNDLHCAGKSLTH
# GDH-TPI counter-1: inhibits GDH-TPI coupling enzymes, artifact for Mtb FBA screen; GDH-TPI coupled enzyme counterscreen, NADH absorbance; inhibition, % at 4.8 µM; 360,000 tested, 1.2% active; AID 588335; in the data active = inhibition above about 30%;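 also: 0% = DMSO wells and 100% = wells lacking the enzyme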
# Mtb hypoxia inh: inhibitors of hypoxia-regulated fluorescent reporter in Mycobacterium tuberculosis; fluorescence inhibition, % (test concentration not listed); M. tuberculosis hypoxia-regulated fluorescent reporter, fluorescence; 300,000 tested, 0.1% active; in the data active = fluorescence inhibition mostly above about 23%, no sharp cut-off; inactive = mostly below about 17%
# BioA inh: BioA (M. tuberculosis) enzyme inhibition | inhibition, % at 9.99 µM | purified M. tuberculosis BioA enzyme, plate reader | 360,000 tested, 0.096% active | AID 602481; in the data active = inhibition above about 40%; inconclusive = no clear call, values can overlap the other calls
# Mtb FBA confirm: Mtb FBA inhibition, confirmed. inhibition, % at 1 µM. purified M. tuberculosis FBA, fluorescence read-out. 5,600 tested, 78% active. shares compounds with FBA Mtb inh;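 also: 0% = vehicle wells and 100% = reference inhibitor wells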
# GDH-TPI counter-2: inhibits GDH-TPI coupling enzymes, flagging Mtb FBA hits | GDH-TPI coupled enzyme counterscreen, fluorescence | shares compounds with FBA Mtb inh | inhibition, % at 1 µM | 5,600 tested, 81% active; in the data active = inhibition above about 10%
# * hit, by the source's call; u = inconclusive; x = not tested or not shown; + = active, no number. Rule as the data show it, unless noted: active = inhibition above about 27%; inactive = the rest.
SMILES,FadD28 FP inh,FBA Mtb inh,GDH-TPI counter-1,Mtb hypoxia inh,BioA inh,Mtb FBA confirm,GDH-TPI counter-2
O=C(COC(=O)c1cccc2ccccc12)NCC1CCCO1 (stereo not given),-2,36*,3,3,x,137*,120*
O=C(C[C@@H]1C[C@H]2c3cc(NC(=O)c4ccc5c(c4)OCO5)ccc3O[C@H]2[C@H](CO)O1)NCc1cc(F)ccc1F,x,x,x,x,3,x,x
CCOC(=O)COc1nc2c(c(-c3ccco3)c1C#N)CCc1ccccc1-2,-4,30*,5,-1,-2,25,14*
CCS(=O)(=O)Nc1ccc(C2=NN(S(=O)(=O)CC)C(c3cccs3)C2)cc1 (stereo not given),-2,49*,15,8,3,147*,130*
COC(=O)Cc1c(C)c2ccc(OCC(=O)c3ccc(OC)c(OC)c3)cc2oc1=O,x,x,x,-1,x,x,x
C/C=C/c1ccc([C@H]2[C@@H](CO)N(C(=O)Nc3ccccc3F)[C@H]2C#N)cc1,x,x,x,x,-2,x,x
COc1ccc(-c2cn3ccc4ccccc4c3n2)cc1,-1,44*,13,12,-1,2,-4
CCc1ccc(NC(=O)NNC(=O)c2cc3ccccc3cc2O)cc1,-2,4,13,-5,-1,x,x
Cc1ccc2nc3c(cc(C(=O)NCc4ccco4)c(=N)n3Cc3ccco3)c(=O)n2c1,0,42*,14,3,-2,49*,36*
CCCCNC(=O)c1ccc2c(OCC)n(CCCC)nc2c1,-2,65*,-3,8,1,93*,61*
CCOc1ccc(S(=O)(=O)NN=Cc2ccc3c(c2)OCO3)cc1,x,x,x,0,x,x,x
Cc1ccc(-c2ccc(C=NNC(=O)Cc3nnc(N)s3)o2)cc1Cl,x,x,x,-13,x,x,x
C=CCn1c(N)c(C(=O)Nc2cccc(C)c2)c2nc3ccccc3nc21,-6,8,22,8,-1,x,x
COc1ccc2[nH]c(C(=O)O)c(CCNC(C)=O)c2c1,0,49*,14,-3,2,125*,106*
O=C(CN1CCN(S(=O)(=O)c2ccc(Br)cc2)CC1)NN=Cc1cccnc1,x,x,x,-2,x,x,x
Cc1oc2cc(O)ccc2c(=O)c1-c1ccccc1,-1,71*,24,-1,x,199*,161*
C[C@H](CO)N1C[C@H](C)[C@H](CN(C)S(=O)(=O)c2cn(C)cn2)Oc2c(NC(=O)Nc3ccc4c(c3)OCO4)cccc2C1=O,x,x,x,x,-1,x,x
c1ccc2c(NCC3CCCO3)nc(N3CCOCC3)nc2c1 (stereo not given),-2,64*,14,14,0,176*,132*
CCOC(=O)c1oc2ccccc2c1NC(=O)CN1CCN(C)CC1,-4,2,0,4,0,x,x
O=C(N/N=C/c1cc(Cl)ccc1O)c1ccc(Br)cc1,2,27*,12,x,x,78*,57*
COc1cccc(C(=O)Oc2ccc3ccc(=O)oc3c2)c1,-1,59*,15,-5,-7,154*,141*
COC1=CC(=O)CC(C)[C@]12Oc1c(Cl)c(OC)cc(OC)c1C2=O (stereo not given in full),x,x,x,0,x,x,x
Cc1cc(N/N=C/c2ccc(N(C)C)cc2)c2ccccc2n1,0,28*,31*,x,6,+,167*
C=C(Cl)COc1ccc2c(CC)cc(=O)oc2c1,-6,28*,8,13,7,+,+
NC(=O)CSC1=Nc2ccccc2C2=NC(c3ccccc3)C(=O)N12 (stereo not given),-2,28*,11,-2,x,51*,43*
SMILES,FadD28 FP inh,FBA Mtb inh,GDH-TPI counter-1,Mtb hypoxia inh,BioA inh,Mtb FBA confirm,GDH-TPI counter-2
CCOC(=O)c1ccccc1OCc1cc(C=NNC(=O)c2cccnc2)ccc1OC,x,x,x,1,x,x,x
CCN(CC)c1ccc(/C=N/NC(=O)CNC(=O)c2ccc3c(c2)OCCO3)cc1,0,47*,42*,x,-1,54*,47*
CCc1ccc(-n2nc3cc(C)c(N)cc3n2)cc1,-4,56*,5,-1,-1,63*,69*
CNC[C@@H]1OCCCC[C@H](C)Oc2ccc(NC(=O)Nc3c(C)noc3C)cc2C(=O)N([C@@H](C)CO)C[C@H]1C,x,x,x,x,-4,x,x
C[C@H](CO)N1C[C@H](C)[C@@H](CN(C)Cc2cccnc2)Oc2ncc(-c3ccncc3)cc2C1=O,x,x,x,x,4,x,x
CCOC(=O)CN1C(=O)S/C(=C\c2ccc(-c3cccc(C(=O)O)c3C)o2)C1=O,-3,-2,0,14,0,x,x
Cc1c2cnccc2c(C)c2c1oc1ccccc12,-1,43*,3,x,x,115*,94*
CSc1ccc(-c2cc3c(c4c2ccn4C)C2CCC3C2)cc1 (stereo not given),1,21,x,x,0,x,x
C[C@@H]1CN([C@@H](C)CO)C(=O)c2cccc(NC(=O)Nc3ccc(C(F)(F)F)cc3)c2O[C@H]1CN(C)C(=O)Nc1ccccc1,x,x,x,x,2,x,x
Cc1cc(=O)oc2c(C)c(OCC(=O)N3CCN(Cc4ccccc4)CC3)ccc12,-2,27*,15,0,3,147*,100*
COc1ccc(/C=C2\SC(=Nc3ccccc3Cl)NC2=O)c(OC)c1,-2,-5,17,x,-1,x,x
Cc1cc(C)cc(N2CC(O)=C(c3nc4ccccc4c(=O)[nH]3)C2=N)c1,-7,34*,6,-2,x,3,0
CC(=O)c1c(C)[nH]c(C(=O)COC(=O)c2cccnc2Cl)c1C,-1,0,6,x,38,x,x
CCCCCCOc1ccc(C(C)=NNC2=NCCN2)cc1[N+](=O)[O-],x,x,x,8,x,x,x
Cc1ccc(N=Cc2c(C)[nH]n(-c3ccccc3)c2=O)nc1,0,4,4,18,x,x,x
COC(=O)c1[nH]c2cc(OC)c(OC)cc2c1NC(=O)CN1C[C@H]2C[C@@H](C1)c1cccc(=O)n1C2,-2,37*,11,11,0,69*,54*
COc1ccc2oc(C(=O)OCC(=O)N(CCC#N)c3ccccc3)c(C)c2c1,-3,39*,-1,3,-1,1,-5
CN1C(=CC(=O)C(F)F)C(C)(C)c2ccccc21,x,x,x,12,x,x,x
COc1ccc(CN(C)C[C@H]2Oc3ccc(NC(=O)Nc4ccc(C(F)(F)F)cc4)cc3C(=O)N([C@H](C)CO)C[C@@H]2C)cc1,x,x,x,x,0,x,x
CC(C)(C)NC(=O)CSc1nc(N)cc(=O)[nH]1,1,0,1,-7,-1,x,x
Cc1ccc(C2N=C(N)Nc3nc(=O)c4ccccc4n32)cc1 (stereo not given),0,76*,3,8,x,9,6
Cc1cccn2c(=O)c3cc(C(=O)NC4CCCCC4)c(=N)n(CCN4CCOCC4)c3nc12,-1,67*,1,-10,x,43*,41*
